TDP1 cell noCPT – qHTS for Inhibitors of human tyrosyl-DNA phosphodiesterase 1 (TDP1): qHTS in cells in absence of CPT; DT40 Tdp1-/- hTDP1 cells, no CPT, ATP luminescence, 48 h; Potency, µM (highest dose often 46.2 µM), most hits filed as inhibitors; 420,000 compounds, 15% hits; AID 686978, 2013; further: nearly all actives have a fitted effect of over 55% in size
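DT40 Tdp1-/-;hTDP1 cells, no CPT (DMSO vehicle only), 400 cells/well; compounds pin-transferred; ≥48 hr, 37 °C; CellTiter-Glo 30 min RT dark, luminescence read.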
PLK1 PBD inh – PLK1 (human) polo-box domain binding inhibition; P53350; Plk1 PBD binding of FITC phosphopeptide, fluorescence polarization; Potency, µM, hits mostly inhibitors; 360,000 compounds, 2.8% hits; AID 720504; further: series mostly up to about 57 µM; nearly all actives have a fitted effect of over 65% in size
Target sequence (P53350 whole entry, looked up, the tested form may be a part): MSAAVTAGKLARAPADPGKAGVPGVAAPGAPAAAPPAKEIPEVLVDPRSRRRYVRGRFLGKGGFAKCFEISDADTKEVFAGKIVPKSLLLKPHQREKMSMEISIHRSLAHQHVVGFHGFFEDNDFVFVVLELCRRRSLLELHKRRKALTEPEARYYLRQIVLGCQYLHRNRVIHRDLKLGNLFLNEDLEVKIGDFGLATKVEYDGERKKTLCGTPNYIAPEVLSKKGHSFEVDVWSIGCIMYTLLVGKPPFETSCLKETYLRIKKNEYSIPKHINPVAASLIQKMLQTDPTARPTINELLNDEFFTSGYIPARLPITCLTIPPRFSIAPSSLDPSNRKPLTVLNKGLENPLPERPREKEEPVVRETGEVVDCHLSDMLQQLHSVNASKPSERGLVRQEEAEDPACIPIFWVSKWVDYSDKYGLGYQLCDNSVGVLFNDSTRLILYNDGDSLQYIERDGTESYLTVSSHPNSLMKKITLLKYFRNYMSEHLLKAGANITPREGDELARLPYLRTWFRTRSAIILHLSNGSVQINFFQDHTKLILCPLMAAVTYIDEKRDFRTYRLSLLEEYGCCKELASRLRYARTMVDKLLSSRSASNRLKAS
TDP1 block – blocks human tyrosyl-DNA phosphodiesterase 1. recombinant TDP1, AlphaScreen DNA substrate cleavage. Potency, µM (top dose mostly 130 µM), hits mostly inhibitors. 350,000 compounds, 0.28% hits; further: nearly all actives have a fitted effect of over 40% in size
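Recombinant E. coli-expressed Tdp1 (1 nM) preincubated with compound 15 min at RT, then 5'-biotin/3'-phosphotyrosine-FITC DNA substrate (15 nM) added for 5 min. AlphaScreen beads (10 ug/ml) added, 10 min RT; tyrosine-FITC cleavage read as signal loss.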
VDR inh – vitamin D3 receptor (human) inhibition; P11473; VDR-SRC2-3 peptide fluorescence polarization, 2 h; Potency, µM, actives largely listed as inhibitors; 400,000 compounds, 0.93% hits
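The screen uses fluorescence polarization to detect compounds that interfere with recruitment of the SRC2-3 coactivator peptide to VDR; plates are read after 2 h at room temperature.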
DT40 TDP1 CPT – growth inhibition of DT40 Tdp1-/-;hTDP1 cells with camptothecin (screen for TDP1 inhibitors) | chicken DT40 Tdp1-/-;hTDP1 cells + 20 nM CPT, ATP luminescence, 48 h | Potency, µM (top dose mostly 46.2 µM), actives largely listed as inhibitors | AID 686979 | 420,000 compounds, 12% hits; further: nearly all actives have a fitted effect of over 55% in size
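Cell growth measured by CellTiter-Glo luminescence after a minimum 48 h, 37 C compound exposure with 20 nM CPT in Tdp1-knockout DT40 cells stably expressing hTDP1, seeded 400/well; qHTS titration format.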
KAT2A inh – GCN5L2 (KAT2A) acetyltransferase inhibition | Potency, µM (series often up to 58.9 µM), most hits filed as inhibitors | GCN5L2 HAT assay, ThioGlo1 CoA-SH fluorescence | 390,000 compounds, 0.21% hits
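Compounds, pin-transferred from DMSO stocks, meet 20nM GCN5L2 for 15 min before the reaction begins with H3(1-25) peptide (75uM) and acetyl-CoA (70uM). Thiol-reactive ThioGlo1 reports CoA release over 20 min at room temperature.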
Of the large screens only hits and unclear results are named; the others gave an inactive call; ! = a repeat was not active. In the library only some 18% were active in any assay of this set; here they are far more common. The call rests on the fitted dose curve; in most records, active means well fitted curve in the direction sought with a large enough effect; inconclusive means small, poorly fitted or top-dose-only effect, or another doubt; inactive means no such curve, though single readings can be large; an effect the other way counts as inactive or inconclusive.

CCn1c(=O)n(CC)c2cc(N3CCCC3)c(NC(=O)c3ccc(OC)c(Br)c3)cc21	TDP1 cell noCPT 11.6µM, DT40 TDP1 CPT 16.4µM
COc1ccc(OC)c(NC(=O)c2cc3c(=O)n4cccc(C)c4nc3n2C)c1	TDP1 cell noCPT 9.2µM, DT40 TDP1 CPT 10.3µM (no result: PLK1 PBD inh)
O=c1c2c(-c3ccccc3)csc2nc2c3ccccc3c(NCCN3CCOCC3)nn12	TDP1 cell noCPT 5.2µM, DT40 TDP1 CPT 8.2µM
COc1cccc(CC(=O)Nc2ccc3nc(C)sc3c2)c1	TDP1 cell noCPT 13µM, DT40 TDP1 CPT inconclusive
CCCc1cc(=O)[nH]c(Nc2ccc3c(c2)OCCO3)n1	none
C[C@H]1CN([C@@H](C)CO)C(=O)c2cccc(NC(=O)Nc3ccc(C(F)(F)F)cc3)c2O[C@@H]1CN(C)Cc1ccc(Cl)c(Cl)c1	TDP1 cell noCPT 3.7µM, DT40 TDP1 CPT 3.3µM
COc1ccc(N2C(=O)C3C(c4ccc(C(=O)O)cc4)NC(Cc4ccccc4)(C(=O)O)C3C2=O)c([N+](=O)[O-])c1 (stereo not drawn)	none
Cn1nnc2cc(NC(=O)Nc3cccc(C(F)(F)F)c3)ccc21	none (no result: TDP1 block)
CN(C)c1cccc(F)c1C(=O)NC(=O)Nc1ccc(Cl)cc1	TDP1 cell noCPT 6.5µM, DT40 TDP1 CPT 5.2µM (no result: TDP1 block, KAT2A inh)
COC(=O)c1cccc(CN2C(=O)C(C)Sc3cc(Cl)ccc32)c1 (stereo not drawn)	TDP1 cell noCPT inconclusive, DT40 TDP1 CPT inconclusive (no result: TDP1 block, VDR inh, KAT2A inh)
CCOC(C)=O	none (no result: PLK1 PBD inh)
Cc1cc2ccccn2c1C(=O)c1ccccc1Br	TDP1 cell noCPT inconclusive, DT40 TDP1 CPT 16µM
COc1cccc(CNC(=O)c2c(OC)cc(=O)n3c2CCN(C(=O)C2CC24CCCCC4)CC3)c1 (stereo not drawn)	none (no result: PLK1 PBD inh, TDP1 block, VDR inh, KAT2A inh)
CCC(=O)c1ccc(OCc2ccc(C(=O)c3ccccc3)cc2)cc1	TDP1 cell noCPT 8.2µM, DT40 TDP1 CPT 6.5µM
CCOC(=O)c1sc(NC(=O)c2nc3ncccn3n2)c(C(=O)OC)c1C	none (no result: PLK1 PBD inh)
CC1CCN(S(=O)(=O)CCNC(=O)c2ccc3c(c2)OCO3)CC1	none
CC(=O)c1c(C)[nH]c(C(=O)OCc2nnc(-c3ccc([N+](=O)[O-])cc3)o2)c1C	TDP1 cell noCPT 15µM, DT40 TDP1 CPT 23µM
COC(=O)C1=C(C)N(CCc2ccc(OC)c(OC)c2)C(=O)C1	none
CCOC(=O)C1(CCOC)CCN(Cc2cnc(-c3cccc(C)c3)nc2)CC1	TDP1 cell noCPT 16µM, DT40 TDP1 CPT inconclusive (no result: TDP1 block)
CCOc1ccc(-n2cc(C(=O)Nc3ccccc3OCC)c3cc(OC)c(OC)cc3c2=O)cc1	TDP1 cell noCPT inconclusive, DT40 TDP1 CPT inconclusive (no result: PLK1 PBD inh)
OCC[C@@H]1C[C@@H](O)[C@H](O)[C@]2(CCCO2)O1	VDR inh inconclusive (no result: TDP1 block, KAT2A inh)
O=C(c1cc2ccc3cccnc3c2[nH]1)N1CCN(c2ccccc2)CC1	none (no result: PLK1 PBD inh)
COc1ccc(C(=O)/C(=C\c2ccco2)N2C=CC=CC2=C(C#N)C#N)cc1	TDP1 cell noCPT 0.651µM, PLK1 PBD inh 21.2µM, VDR inh 39.8µM, DT40 TDP1 CPT 0.651µM
Cc1ccc(NC(=O)C2CCN(S(=O)(=O)c3cc([N+](=O)[O-])ccc3Cl)CC2)nc1	TDP1 cell noCPT 15µM, DT40 TDP1 CPT 16µM
COCCOC(=O)C1=C(C)NC(C)=C(C(=O)OC(C)C)C1c1cccc([N+](=O)[O-])c1 (stereo not drawn)	TDP1 cell noCPT 15µM!, VDR inh inconclusive, DT40 TDP1 CPT inconclusive

Source: PubChem BioAssay (National Center for Advancing Translational Sciences (NCATS))
